According to PubChem BioAssay AID739 (SRMLSC, 2007):
The whole screen tested about 98,000 compounds, of which about 880 (0.9%) were called active. No stated cut-off is given here; in the data, active means inhibition above about 30%; inactive means the rest. What follows is part of a selection rich in actives, with near analogues and random picks from the rest.

assay: phenotypic screen on post-Golgi transport, primary screen (AID 739); details: post-Golgi transport phenotypic cell assay; at 10 µM; hits give high values;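 further: yeast cells grown in 1536-well plates; yeast grown about 18 h at 30C before absorbance read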

Compound | inhibition
O=C1c2ccccc2C2=Nc3ccccc3SC(c3ccccc3F)C12 (stereo unspecified) | 103% (active)
COc1ccc(-c2ccc(Nc3ccc(S(=O)(=O)N4CCCC4)cc3)nn2)cc1OC | 1.55% (inactive)
CCn1cc(C(=O)N2CCN(Cc3ccc4c(c3)OCO4)CC2)c2cc(OC)c(OC)cc2c1=O | -1.13% (inactive)
CCn1c2ccccc2c2cc(NC(=S)N3CCOCC3)ccc21 | 8.17% (inactive)
FC(F)(F)COc1nc(N2CCCCC2)nc(N2CCNCC2)n1 | 33.5% (active)
CCCc1noc2c1/C(=N\O)CCC2 | 13.6% (inactive)
CC(=O)Nc1cc(C(=O)O)ccc1S(=O)(=O)c1ccc(Cl)cc1 | -1.65% (inactive)
O=C(O)C1CCCN(S(=O)(=O)c2cccc3cccnc23)C1 (stereo unspecified) | -3.64% (inactive)
Cc1c(C=O)c2ccccn2c1C(=O)c1ccncc1 | -6.66% (inactive)
N#Cc1nc(COc2ccc(-c3ccccc3)cc2)oc1NCc1cccnc1 | 99.8% (active)
O=C(Nc1ccccc1)OCc1cc(-c2ccc(Cl)cc2)on1 | -5.71% (inactive)
Nc1c(-c2ccc(F)cc2)cnc2ncnn12 | 15.1% (inactive)
COc1ccc(C(=O)NC(=S)NNC(=O)CCc2ccccc2)cc1 | 0.19% (inactive)
O=C(C1CCN(S(=O)(=O)c2cccs2)CC1)N1CCCCCC1 | 34.1% (active)
O=C(Nc1ccc2ccccc2c1)Nc1ccc2snnc2c1 | 96.1% (active)
CCc1nn(-c2cc(Oc3cccc4ccccc34)nc(-c3ccccc3)n2)c(N)c1C#N | -15.9% (inactive)
CNS(=O)(=O)c1cnccc1N1CCN(c2cccc(C)c2)CC1 | -3.21% (inactive)
COc1ccc2c(c1)CCc1c(C(=O)N3CCCC3)noc1-2 | -1.12% (inactive)
CCOc1cccc(NC(=O)C2CCCN(S(=O)(=O)c3ccc(OC)cc3)C2)c1 (stereo unspecified) | -5.63% (inactive)
COc1ccc2c(c1)CCc1c(C(=O)N3CCc4ccccc4C3)noc1-2 | 40.4% (active)
CC(C)C(=O)OCC(=O)Nc1ccc2c(c1)CCC2 | 7.4% (inactive)
O=C(CSc1nnc(-c2ccccc2)o1)N1CCOCC1 | 8.7% (inactive)
CC(C)Cn1cnc2c1c(=O)n(CC(O)c1ccccc1)c(=O)n2CC(C)C (stereo unspecified) | 2.02% (inactive)
COc1ccc(Br)cc1S(=O)(=O)N1CCN=C1C | 31.5% (active)

Compound | inhibition
O=c1c2ccccc2oc2nc(C3CCCCC3)n(Cc3ccco3)c(=O)c12 | 68.9% (active)
CCOc1ccc(N(CC(=O)NC2CCCCCC2)S(=O)(=O)c2c(C)[nH]c(=O)[nH]c2=O)cc1 | -2.87% (inactive)
COc1ccc2[nH]cc(/C=C(/C#N)S(=O)(=O)c3ccccc3)c2c1 | -4.52% (inactive)
CCOc1cccc(C(=O)Nc2cccnc2)c1 | 31% (active)
O=C(COC(=O)c1ccccc1NC(=O)c1ccco1)Nc1ccc2c(c1)OC(F)(F)O2 | -2.04% (inactive)
Cc1ccc(C2(C(F)(F)F)N=C3Sc4cc(C)cc(C)c4N3C(=O)N2)cc1 (stereo unspecified) | 90.2% (active)
O=S(=O)(c1ccc(F)cc1)n1ccc(-c2cnc(-c3ccccc3)s2)n1 | -10% (inactive)
O=C(O)CCN=C1CCc2ccccc2N1 | 2.24% (inactive)
O=C(Nc1nnc(CCOCCOCCc2nnc(NC(=O)c3ccco3)s2)s1)c1ccco1 | -30.3% (inactive)
O=C(NCCc1ccccc1)/C(=C\c1ccc([N+](=O)[O-])cc1)NC(=O)c1ccccc1 | 4.97% (inactive)
COc1cccc(-c2cc3nc4c(c(N5CCC6(CC5)OCCO6)n3n2)CCCC4)c1 | 45.5% (active)
COc1ccc(C2CC(c3ccccc3)Nc3ncnn32)cc1 (stereo unspecified) | 4.34% (inactive)
Cc1nc2ccccc2c(=O)n1CCCn1ccnc1 | 2.21% (inactive)
Cc1cc([N+](=O)[O-])c(-c2ccc(/C=N/n3cnnc3)o2)cc1Cl | 99.8% (active)
O=C(c1cccc(F)c1)N1CCC(O)(c2cccnc2)CC1 | 1.27% (inactive)
O=S(=O)(c1cnccc1N1CCN(/N=C/c2ccc(Br)cc2)CC1)N1CCCCC1 | 49.6% (active)
Cn1ccs/c1=N\S(=O)(=O)c1ccc(C(C)(C)C)cc1 | -6.14% (inactive)
COC(=O)C(C(=O)Nc1cccc(C)n1)C1CCCCCC1 (stereo unspecified) | -2.06% (inactive)
CCc1ccc(NC(=O)CSc2nc3ccccc3c(=O)n2CCN2CCOCC2)cc1 | 0% (inactive)
C=CCNC(=O)c1sc(SC)cc1-c1ccc(Cl)cc1 | 20% (inactive)
COc1ccc(/C=C2/S/C(=N/N=C3\CC4CCC3(C)C4(C)C)NC2=O)cc1 (stereo unspecified) | -0.32% (inactive)
O=C(NC1CCCCC1)C1CCCN(S(=O)(=O)c2cccs2)C1 (stereo unspecified) | -9.88% (inactive)
CCOc1ccc(OCC)c(NC(=O)CN(C)S(=O)(=O)c2cccc3nsnc23)c1 | 1.42% (inactive)
Cn1c(-c2sc3cc(C(F)(F)F)cnc3c2-c2ccccc2)n[nH]c1=S | -3.98% (inactive)

Compound | inhibition
CC(=O)c1cc(NC(=O)c2ccccc2)c(=O)oc1/C=C/N(C)C | -1.13% (inactive)
COC(=O)Cc1cc(=O)oc2c(C)c(O)ccc12 | -6.64% (inactive)
COC(=O)c1cc(NC(=O)C2C3C=CC(C3)C2C(=O)O)cc(C(=O)OC)c1 (stereo unspecified) | 2.17% (inactive)
CC(Oc1ccc2ccccc2c1)C(=O)NNC(=S)NC(=O)c1ccco1 (stereo unspecified) | 43% (active)
CCOC(=O)N1CCN(c2c(NCCCN3CCCC(C)C3)c(=O)c2=O)CC1 (stereo unspecified) | 7.09% (inactive)
CCOc1ccc(-c2c(C)n([O-])c3c([n+]2=O)CCCC3)cc1 | 0.66% (inactive)
CCn1c(/C=C/c2ccc([N+](=O)[O-])o2)nc2ccccc2c1=O | 76.6% (active)
OC(c1ccccc1)c1nccn1Cc1ccccc1 (stereo unspecified) | -6.53% (inactive)
Cc1cc(C)c2nc(NC(=O)C3CCCO3)sc2c1 (stereo unspecified) | -4.03% (inactive)
c1ccc(-c2[nH]ncc2-c2nc3ccccc3[nH]2)cc1 | 11% (inactive)
Cc1n[nH]c(=O)n1-c1ccc(Oc2ccccc2)cc1 | -19.2% (inactive)
O=[N+]([O-])c1ccc(Oc2ccc(F)cc2Br)c2ccncc12 | 54.4% (active)
N#Cc1nc(-c2ccc(OCc3ccccc3)cc2)oc1NCCCN1CCOCC1 | 5.49% (inactive)
NC(=O)N1CCCC1C(=O)Nc1ccc(Cl)c(Cl)c1 (stereo unspecified) | -3.91% (inactive)
CC1(C)CCCC2=C1CC1C(=O)N(c3ccccc3)C(=O)C1C2 (stereo unspecified) | -1.13% (inactive)
CC(=O)NNc1cc(=O)c2c(=O)n(C)c(=O)n(C)c2[nH]1 | 9.45% (inactive)
O=C(NCC1CCCO1)c1ccc2ccccc2n1 (stereo unspecified) | -3.36% (inactive)
CCOc1cccc(C(=O)Nc2cnn(Cc3ccccc3)c2)c1 | 7.09% (inactive)
CCc1c(-c2ccccc2)nc(N)c(C#N)c1-c1cccs1 | 2.36% (inactive)
CCCc1cc(=O)[nH]c(SCC(=O)c2cc(C)n(CCC)c2C)n1 | -4.22% (inactive)
COCCNS(=O)(=O)c1cc(Br)ccc1OC | 8.12% (inactive)
COc1ccc(NC(=O)Nc2ccc3nc(C)c(C)nc3c2)cc1 | -7.69% (inactive)
Cc1ccc(SCC(=O)c2sc(-c3ccccc3)nc2C)cc1 | -0.4% (inactive)
CCCCCCC(=O)Nc1nc(C)c(-c2csc(Nc3cccc(OC)c3)n2)s1 | -3.09% (inactive)

Compound | inhibition
COc1ccc(C(CNC(=O)c2cccnc2SC)N2CCOCC2)cc1 (stereo unspecified) | -3.85% (inactive)
O=C(CCCCCn1c(=O)[nH]c2ccccc2c1=O)NCCc1c[nH]c2ccccc12 | -3.35% (inactive)
Cc1cc(-c2ccc(/C=N/n3cnnc3)o2)c([N+](=O)[O-])cc1C | 59.7% (active)
Fc1ccc(N2N=C(c3cccs3)CC2c2ccco2)c(F)c1 (stereo unspecified) | 8.56% (inactive)
CC(=O)OCc1cc2cc(C)ccc2[nH]c1=O | 5.81% (inactive)
CC1CC2=C(CC1/C=N/NC(N)=S)C(C)(C)CCC2 (stereo unspecified) | 100% (active)
CC(C)c1nc(N2CCOCC2)c(C#N)c2c1COC(C)(C)C2 | -8.94% (inactive)
N#Cc1nc(Cc2ccccc2)oc1NCCc1ccccc1 | 18.8% (inactive)
Cc1ccc(SCC(=O)Nc2ncc(C)s2)cc1 | -7.09% (inactive)
COc1ccccc1CSc1nc2ccccc2[nH]1 | 1.93% (inactive)
COc1cccc(-c2nc(S(=O)(=O)c3ccccc3)c(N3CCOCC3)o2)c1 | -8.86% (inactive)
Cc1cc(N/C=C\C(=O)c2ccc(Cl)c(Cl)c2)no1 | -4.69% (inactive)
COc1ccc2ccccc2c1CNCc1ccccn1 | 0.33% (inactive)
COc1ccc(C(=O)Nc2ncc3c(n2)-c2ccccc2CC3)cc1 | 16.5% (inactive)
COc1cccc(CNc2nc3nc4c(c(=O)n3[nH]2)CCC4)c1 | -5.47% (inactive)
c1ccc2c(CSCc3nc4ccccc4[nH]3)cccc2c1 | 4.1% (inactive)
COc1cc(Cl)c(S(=O)(=O)N2CCN(Cc3ccc4c(c3)OCO4)CC2)cc1Cl | 38.9% (active)
Cc1nn(CC(=O)Nc2nc3ccccc3s2)c(C)c1[N+](=O)[O-] | -1.92% (inactive)
O=C(COc1ncnc2c(Cl)cc(Cl)cc12)N1CCN(S(=O)(=O)c2ccccc2)CC1 | 18.3% (inactive)
CC1CCN(CC(=O)c2c[nH]c3ccccc23)CC1 | 0% (inactive)
COc1ccc(-c2csc3nc(-c4ccccc4F)oc(=O)c23)cc1OC | 6.4% (inactive)
Cc1nc2ccc(NC(=O)C(F)(F)F)cc2o1 | -13.7% (inactive)
O=c1c2ccccc2oc2nc3n(c(=O)c12)CCCS3 | 5.66% (inactive)
CCOC(=O)/C(=C\c1ccc([N+](=O)[O-])cc1)C(=O)c1cc(C(C)=O)c(Nc2ccccc2)s1 | 64.9% (active)
